Assay results as given in PubChem BioAssay (NCI).
Compounds without any hit were thinned out: in the full panel of roughly 83,000, 20% have a hit.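 For each line, cells grew in 96-well plates with the test compound present at a single concentration for 48 hours.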 Active and inactive are the calls of the source. The calls were made as follows: active = growth percent below 10; inactive = the rest.

Each compound was assayed on HL-60(TB) leukemia (assay: NCI-60 one-dose screen, 48 h (100 = growth as untreated, 0 = no growth, -100 = all killed)). Settings: 10 µM unless noted.

Compound	growth
CCOc1c(C#N)c2c(N)ncnc2n1C1OC(CO)C(O)C1O (stereo not drawn)	2.98% (active)
CCN1C(=O)N(CC)C2Nn3c(s/c(=C4\C(=O)N(C)c5ccccc54)c3=O)=NC21 (stereo not drawn)	21.1% (inactive)
O=C(CC(SCc1ccccc1)c1ccccc1)c1ccccc1 (stereo not drawn)	66.7% (inactive)
